The experiment relates to RIVA. The experiment is described as follows: growth inhibition by drug alone (1 - RLU/untreated control) (fraction); higher = stronger inhibition. The note with it: 177Lu-lilotomab satetraxetan 0 ug/ml. How it is done: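 RIVA (RI-1) ABC-DLBCL cells were pretreated or not for 18 h with 0.5 ug/ml 177Lu-lilotomab satetraxetan (600 MBq/mg), washed and seeded (3000 cells/well) on 384-well plates pre-printed with the Selleck Cambridge Cancer Compound library. Viability was read by RealTime-Glo luminescence on days 3-6 after seeding. Effect = 1 - RLU/mean RLU of the 48 untreated no-drug control wells per plate; Bliss score = (M-E)/(1-Fa).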

As to `CN(C)CCN(C)CCc1ccc(Cl)c(Cl)c1`, the “growth inhibition by drug alone” value was -0.216 (10 nM, time (day): 3); -0.209 (10 nM, time (day): 4); -0.338 (10 nM, time (day): 5); -0.472 (10 nM, time (day): 6); -0.276 (100 nM, time (day): 3); -0.227 (100 nM, time (day): 4). Further, the “growth inhibition by drug alone” value was -0.333 (100 nM, time (day): 5) and -0.453 (100 nM, time (day): 6).

Regarding `CC(C)[C@]12O[C@H]1[C@@H]1O[C@]13[C@]1(O[C@H]1C[C@H]1C4=C(CC[C@@]13C)C(=O)OC4)[C@@H]2O` [Triptolide], the “growth inhibition by drug alone” value amounted to 0.376 (10 nM, time (day): 3); 0.671 (10 nM, time (day): 4); 0.753 (10 nM, time (day): 5); 0.792 (10 nM, time (day): 6); 0.907 (100 nM, time (day): 3); 0.934 (100 nM, time (day): 4). Besides, the “growth inhibition by drug alone” value (100 nM, time (day): 5) is 0.957 and the “growth inhibition by drug alone” value (100 nM, time (day): 6) came to 0.967.

With `O=C(O)c1nn(Cc2ccc(Cl)cc2Cl)c2ccccc12` [Lonidamine], the “growth inhibition by drug alone” value (10 nM, time (day): 3) stood at 0.0283; the “growth inhibition by drug alone” value (10 nM, time (day): 4) was 0.0585; the “growth inhibition by drug alone” value (10 nM, time (day): 5) was found to be 0.0114; the “growth inhibition by drug alone” value (10 nM, time (day): 6) is -0.393; the “growth inhibition by drug alone” value (100 nM, time (day): 3) was -0.419; the “growth inhibition by drug alone” value (100 nM, time (day): 4) is -0.301. Also, the “growth inhibition by drug alone” value by setting is: (100 nM, time (day): 5) -0.332; (100 nM, time (day): 6) -0.381.

In the case of `O=C(Oc1ccc([N+](=O)[O-])cc1)N1CCC(C(O)(c2ccc3c(c2)OCO3)c2ccc3c(c2)OCO3)CC1`, the “growth inhibition by drug alone” value was 0.0104 (10 nM, time (day): 3); -0.0507 (10 nM, time (day): 4); -0.0874 (10 nM, time (day): 5); -0.233 (10 nM, time (day): 6); -0.163 (100 nM, time (day): 3); -0.136 (100 nM, time (day): 4). Moreover, the “growth inhibition by drug alone” value reads like this: (100 nM, time (day): 5) -0.159; (100 nM, time (day): 6) -0.226.

Take `Cc1cc2c(C(C)C)c(O)c(O)c(C=O)c2c(O)c1-c1c(C)cc2c(C(C)C)c(O)c(O)c(C=O)c2c1O` [Gossypol]: the “growth inhibition by drug alone” value by setting is: (10 nM, time (day): 3) -0.235; (10 nM, time (day): 4) -0.278; (10 nM, time (day): 5) -0.288; (10 nM, time (day): 6) -0.349; (100 nM, time (day): 3) -0.0878; (100 nM, time (day): 4) -0.143. In addition, the “growth inhibition by drug alone” value by setting is: (100 nM, time (day): 5) -0.172; (100 nM, time (day): 6) -0.216.

For the origin of these results see the supplement of paper PMC6897291.
